According to PubChem BioAssay (NCI):
Several values for one entry are separate records, joined by “and”; a condition that tells them apart may be missing. Equal entries are not always repeated. About 79,000 compounds went through this panel and 15% of them were active in at least one assay; those are over-represented in the sample as a whole. A number with no mark means an inactive call. Activity calls are given as the source filed them. No stated cut-off is given here; in the data, active means growth inhibition above about 70%; inactive means the rest.

Experiment: NCI Yeast Anticancer Drug Screen. Data for the cln2 rad14 strain (AID 165);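 further: 0% = growth equal to vehicle treated cultures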
Details: S. cerevisiae cln2 rad14 strain, stronger effect = higher value
Protocol: Growth inhibition of yeast strains with defined genetic alterations is measured as a screen for potential anti-cancer activity. Selected strains with alterations in DNA damage repair or cell cycle control were exposed to compounds and growth inhibition was measured relative to vehicle treated controls. The strain used in this assay is cln2 rad14

[1] = at 5.0 µM (retest, dose inferred, filed as 0.5)
[2] = at 50.0 µM (retest, dose inferred, filed as 5.0)

Row | SMILES | growth inhibition [1] | growth inhibition [2] | growth inhibition (at 50.0 µM)
1 | C=Cc1ccccc1 (tested in a mixture with another compound) | -3% | 3% | 1.25% and -3.6% and 2.15%
2 | CNCC(O)c1ccc(O)c(O)c1.[Pt].c1ccc([PH+](c2ccccc2)c2ccccc2)cc1.c1ccc([PH+](c2ccccc2)c2ccccc2)cc1 | 17% | 99% (active) | 98.8% (active)
3 | O=C1c2ccccc2[Se](=O)N1c1ccccc1 (stereo unspecified) | 45% | 98% (active) | 91.7% (active)
4 | O=C(COc1ccc(Cl)c(Cl)c1)N(Cc1ccccc1)Cc1ccc[n+](Cc2ccc(Cl)cc2S(=O)(=O)F)c1 | 10% | 78% (active) | 50.4%
5 | c1ccc2c(c1)CCc1c-2[nH]c2ccccc12 | -60% | 65% | 51.8%
6 | c1ccncc1 | 0% | -1% | 
7 | [Pt].c1ccc(P(CCP(c2ccccc2)c2ccccc2)CCP(c2ccccc2)c2ccccc2)cc1 | 43% | 91% (active) | 79.2% (active)
8 | NCC(O)c1cccc(O)c1 (stereo unspecified) | 24% | 65% | 60%
9 | Oc1c(Cl)c(Cl)c(Cl)c(Cl)c1Cl | 15% and 30% | 99% (active) | 99% (active)
10 | COc1ccc2c(c1O)C13CCN(C)C(C2)C12C=CC(=O)C3c1c(O)ccc(O)c12 (stereo unspecified) | -2% | 41% | 72.5% (active)
11 | C=Cc1c2ccccc2cc2ccccc12 | 44% | 60% | 77% (active)
12 | [Cl][Pt+2][Cl].[NH-]C1CCCC2CCC[N-]C12 (stereo unspecified) | 50% | 86% (active) | 34%
13 | CC/C(=C(/CC)c1ccc(OP(N)(=O)N(CCCl)CCCl)cc1)c1ccc(OP(N)(=O)N(CCCl)CCCl)cc1 (stereo unspecified) | 3% | 31% | -9.95%
14 | Nc1nc(-c2ccccc2)c(-c2ccccc2)[se]1 | 11% | 2% | -11.8%
